Measured potencies and affinities stand elsewhere. A number with no mark means an inactive call.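 Rule for the calls: active = fluorescent signal decreased by at least 40%; inconclusive = no clear call, values can overlap the other calls; inactive = the rest, including activity opposite to the expected direction.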
Test: fibronectin fibrillogenesis inhibitors in fibroblasts, dose response, AH1F cells, Alexa488-fibronectin fluorescence, cherry-pick, set 2 (AID 1117283);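 note: AH1F fibroblasts given Alexa488-labelled fibronectin at 24 nM final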
Details: Alexa488-fibronectin deposition fluorescence, overnight; series mostly up to 35 µM; activity change, negative = inhibition: at the top concentration

SMILES	activity change, negative = inhibition
Cc1ccc(S(=O)(=O)N2CC[C@H]3[C@H](CO)Nc4ccc(-c5cccc(C(=O)N(C)C)c5)cc4[C@H]32)cc1	3.11%
Cc1cccc(NC(=O)Nc2ccc(S(=O)(=O)Nc3onc(C)c3C)cc2)c1	-5.54%
CO[C@@H]1CN(C)C(=O)c2ccc(NC(=O)c3ccc(-c4ccccc4)cc3)cc2OC[C@H](C)NC[C@@H]1C	-8.9%
CN1c2ccc(-c3ccccc3)cc2[C@H]2[C@H](CCN2C(=O)CN2CCOCC2)[C@@H]1CO	6.7%
COC(=O)C[C@H]1CC[C@H]2[C@H](COc3ccc(NC(=O)Cc4cccs4)cc3C(=O)N2C)O1	-7.38%
O=C(Nc1ccccc1F)N1C[C@H]2[C@@H](c3ccccc31)[C@@H](CO)N2C(=O)C1CC1	14.7%
N#C[C@H]1[C@H](c2ccccc2C2=CCCCC2)[C@H](CO)N1S(=O)(=O)c1ccccc1	-0.083%
COc1cccc(CN2CCN(C(=O)c3ccc(-c4ccccc4)cc3)CC2)c1OC	0.469%
COc1ccccc1CC(=O)OC(C)C(=O)Nc1ccc(S(=O)(=O)N2CCCCC2)cc1 (stereo not drawn)	10.7%
CN(C)C(=O)c1ccc(-c2ccc3c(c2)[C@@H]2[C@@H](CCN2C(=O)c2ccc(F)cc2)[C@H](CO)N3C)cc1	10.2%
COc1ccc(Cl)cc1NC(=O)CSc1nc(Nc2ccccc2)nc(N2CCOCC2)n1	27.7%
O=S(=O)(c1ccccc1F)N1CC[C@@H]2[C@H](CO)Nc3ccc(-c4cccc(F)c4)cc3[C@@H]21	-7.86%
C[C@H]1CN([C@@H](C)CO)C(=O)c2cccc(NC(=O)Nc3ccc(C(F)(F)F)cc3)c2O[C@@H]1CN(C)C(=O)Nc1cccc2ccccc12	4.08%
